Where a name gives a salt, the structure may show the parent alone.
Experiments:
Assay in all cases: Euclidean distance of Cell Painting phenotypic profile (signed KS, 77 features) to DMSO centroid (dimensionless distance); 5 or 10 uM (library dependent); higher = stronger phenotypic change vs DMSO (phenoactivity)
Details in all cases: 48 h
[1] = tested on: 786-O
Outline: (§1)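 Five cancer lines, together with a healthy fibroblast line, received library compounds for 48 h at a library-dependent 10 or 5 uM and 0.1% DMSO final. Harmony then derived 77 features from confocal 20X images (9 fields/well) of the stained cells, scoring each as a signed Kolmogorov-Smirnov statistic against same-plate vehicle wells. After plate-position correction, correlation weighting and replicate averaging at the top dose, phenoactivity was taken as each profile's Euclidean distance to the median vehicle profile.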

[2] = tested on: A549
Outline: as §1

[3] = tested on: DU145
Outline: as §1

[4] = tested on: FB
Outline: as §1

[5] = tested on: HEPG2
Outline: as §1

[6] = tested on: OVCAR4
Outline: as §1

SMILES	Euclidean distance [1]	Euclidean distance [2]	Euclidean distance [3]	Euclidean distance [4]	Euclidean distance [5]	Euclidean distance [6]
CC1(C)S[C@@H]2[C@H](NC(=O)[C@H](N)c3ccc(O)cc3)C(=O)N2[C@H]1C(=O)O [Amoxicillin trihydrate]	0.875	1	0.666	0.987	0.529	1.31
CCCC(=O)O[C@]1(C(=O)CO)CC[C@H]2[C@@H]3CCC4=CC(=O)CC[C@]4(C)[C@H]3[C@@H](O)C[C@@]21C [Hydrocortisone butyrate]	1.21	2.18	1.87	1.7	1.87	2.45
Cc1cc(C(C)(C)C)cc(C)c1CC1=NCCN1 [Xylometazoline HCl]	0.708	0.547	0.707	0.795	0.707	0.903
O=C(Nc1ccccc1-c1cn2c(CN3CCNCC3)csc2n1)c1cnc2ccccc2n1	6.03	5.64	5.63	5.74	5.23	5.14
CCOC(=O)n1ccn(C)c1=S [Carbimazole]	1.03	1.11	1.2	0.945	0.319	1.09
Cn1cc(-c2ccc3nnc(Sc4ccc5ncccc5c4)n3n2)cn1	1.56	2.02	1.64	0.87	0.766	0.987
Cc1cncc(CN2CCC(=C3c4ccc(Cl)cc4CCc4cccnc43)CC2)c1 [Rupatadine Fumarate]	1.51	1.15	1.34	1.22	1.69	1.27
CCCCN1CCCCC1C(=O)Nc1c(C)cccc1C (stereo not drawn) [Bupivacaine HCl]	1.38	0.594	1.45	0.904	0.991	1.15
Cn1nnc(-c2ccc(-c3ccc(N4C[C@H](COP(=O)(O)O)OC4=O)cc3F)cn2)n1 [Tedizolid Phosphate]	0.75	0.64	0.82	0.929	0.638	0.87
Cn1nnc2c(C(N)=O)ncn2c1=O [Temozolomide]	1.44	0.97	2.71	0.972	1.44	0.619
COC(=O)N[C@@H](C)CNc1nccc(-c2cn(C(C)C)nc2-c2cc(Cl)cc(NS(C)(=O)=O)c2F)n1	2.13	1.78	1.47	2.67	3.02	1.86
COC(=O)C1=CO[C@@H](O)[C@@H]2C(CO)=CC[C@H]12 [Genipin]	1.19	1.13	0.882	1.15	0.828	1.35
CN1C(=O)OC(C)(C)C1=O [Trimethadione]	0.978	1.26	0.732	0.717	0.658	0.721
CCOC(=O)c1c(CSc2ccccc2)n(C)c2cc(Br)c(O)c(CN(C)C)c12 [Arbidol HCl]	1.37	1.41	2.16	1.38	1.34	1.63
C[C@H]1COC2(CCN(c3nc(=O)c4cc(C(F)(F)F)cc([N+](=O)[O-])c4s3)CC2)O1 (racemic) [BTZ043 Racemate]	1.5	0.656	1.01	1.47	0.565	0.748
Cc1nc(-c2ccc(OCC(C)C)c(C#N)c2)sc1C(=O)O [Febuxostat]	0.758	0.915	0.667	0.514	0.375	0.978
O=C(NC1CCN(CCCCC2(C(=O)NCC(F)(F)F)c3ccccc3-c3ccccc32)CC1)c1ccccc1-c1ccc(C(F)(F)F)cc1 [Lomitapide Mesylate]	5.45	4.4	6.1	5.88	5.29	5.65
Cc1nnc(SCC2=C(C(=O)O)N3C(=O)[C@@H](NC(=O)Cn4cnnn4)[C@H]3SC2)s1 [Cefazolin Sodium]	0.929	0.587	0.958	0.961	1.06	1.27
C[C@H](Nc1ncnc2[nH]cnc12)c1cc2ccc(F)cc2nc1-c1ccccn1	0.651	0.745	1.41	1.61	1.01	1.19

SMILES	Euclidean distance [1]	Euclidean distance [2]	Euclidean distance [3]	Euclidean distance [4]	Euclidean distance [5]	Euclidean distance [6]
c1ccc([C@H]2CN3CCSC3=N2)cc1 [Levamisole hydrochloride]	0.976	0.704	1.37	0.953	0.417	1.23
COc1cccc(CCc2ccccc2OCC(CN(C)C)OC(=O)CCC(=O)O)c1 (stereo not drawn) [Sarpogrelate hydrochloride]	0.73	1.36	0.739	1.27	0.99	1.63
C=C[C@@]1(C)CC(=O)[C@]2(O)[C@@]3(C)[C@@H](O)CCC(C)(C)[C@@H]3[C@H](O)[C@H](OC(C)=O)[C@@]2(C)O1 [Forskolin]	1.79	1.04	1.39	1.18	1.34	1.23
CS(=O)(=O)CCNCc1ccc(-c2ccc3ncnc(Nc4ccc(OCc5cccc(F)c5)c(Cl)c4)c3c2)o1	3.78	3.57	3.75	4.09	4.37	3.36
O=C(c1c(F)ccc(NS(=O)(=O)N2CC[C@@H](F)C2)c1F)c1c[nH]c2ncc(-c3cnc(C4CC4)nc3)cc12	1.42	1.86	2.02	2.6	1.2	1.44
CO/N=C(\C(=O)N[C@@H]1C(=O)N2C(C(=O)O)=C(COC(C)=O)CS[C@H]12)c1csc(N)n1 [Cefotaxime]	1.26	0.798	0.573	0.69	0.777	0.905
COc1cc(Nc2ncc(F)c(Nc3ccc4c(n3)NC(=O)C(C)(C)O4)n2)cc(OC)c1OC [R406 (free base)]	2.36	3.53	3.18	2.76	1.99	2.41
CCCCc1nc(Cl)c(CO)n1Cc1ccc(-c2ccccc2-c2nnn[nH]2)cc1 [Losartan Potassium (DuP 753)]	0.807	0.621	0.847	0.722	0.759	0.893
CCCCCCCCCCCCCCCCCCOCC(O)CO (stereo not drawn) [Batyl alcohol]	0.871	0.609	0.705	1.18	0.262	0.921
N#Cc1ccc2[nH]cc(CCCCN3CCN(c4ccc5oc(C(N)=O)cc5c4)CC3)c2c1 [Vilazodone HCl]	2.53	2.23	1.66	1.66	2.24	1.77
Nc1c(CC(=O)O)cccc1C(=O)c1ccc(Br)cc1 [Bromfenac Sodium]	1.21	1.01	0.957	1.42	0.3	1.75
CNCc1ccc(-c2cc(-c3nc(-c4ccc(S(=O)(=O)C(C)C)cc4)cnc3N)on2)cc1	3.55	3.91	3.77	4.87	3.55	4.32
Cc1ccc(-c2ccc(C)cn2)nc1 [Abametapir]	1.7	1.07	0.964	1.34	1.61	0.964
COc1ccc2c(Oc3ccc(NC(=O)c4c(C)n(CC(C)(C)O)n(-c5ccccc5)c4=O)nc3)ccnc2c1	1.16	1.01	1.02	3.08	0.897	0.976
CCCCNc1ncc(-c2ccc(CN3CCOCC3)cn2)c(NC2CCC(O)CC2)n1 (stereo not drawn)	0.709	1.2	0.694	1.26	0.659	0.882
CCCCOc1cc(C(=O)NCCN(CC)CC)c2ccccc2n1 [Dibucaine HCl]	1.45	1.68	1.23	1.07	1.52	1.07
CN(C)CCN(Cc1ccccc1)c1ccccn1 [Tripelennamine HCl]	1.42	0.863	0.966	1.05	0.581	1.72
CCCN[C@H]1CCc2nc(N)sc2C1 [Pramipexole 2HCl Monohydrate]	0.779	1.01	1.58	1.08	0.888	1.26
Cn1cc(C2=C(c3ccc(Cl)cc3Cl)C(=O)NC2=O)c2ccccc21	1.92	0.949	1.79	1.57	1.08	1.01
